# Over roughly 1,600 compounds, “plate-normalized OD600 growth (mean of duplicates)” has its median near 0.31; the lowest 2% begin near 0.23. Shown is part of a subset that was picked to be rich in the lowest values.
# Tested on: Escherichia coli BW25113
# Experiment: plate-normalized OD600 growth (mean of duplicates) (OD600 (normalized)); higher = more growth (less inhibition)
# Details: 10 µM
# Description: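 E. coli BW25113 in LB (100 µl, 96-well, no shaking) was exposed to 10 µM of each compound (here the ChemBridge subset of a ~30,000-member library) and grown at 37°C for 24 h or 15°C for 48 h, in duplicate. Growth was read as OD600 and the duplicate ODs were normalized across screening plates to correct plate-to-plate variation.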
SMILES,"plate-normalized OD600 growth (temperature: 15°C, 48 h)","plate-normalized OD600 growth (temperature: 37°C, 24 h)"
N#CC1=C(SCC(=O)Nc2ccc(Br)cc2)NC(=O)C(C#N)C12CCCCC2 (stereo not drawn),0.257,0.604
CC(=O)c1c(C)[nH]n(-c2ccccc2)c1=O,0.252,0.618
COc1ccc(S(=O)(=O)N2CCCC(C)C2)cc1 (stereo not drawn),0.266,0.639
Cc1cc(C)c(C2C(C#N)=C(N)Oc3n[nH]c(C)c32)c(C)c1 (stereo not drawn),0.218,0.621
COc1ccc(C)cc1NCc1ccc(SC)cc1,0.282,0.644
CN(Cc1ccccc1)C1CC(=O)N(c2ccc(C(=O)O)cc2)C1=O (stereo not drawn),0.246,0.621
COc1cccc(Nc2nc(-c3ccc(OC)c(F)c3)cs2)c1,0.245,0.609
COc1cc2c(cc1OC)C(c1cc(OC)c(OC)c(OC)c1)N(C)CC2 (stereo not drawn),0.244,0.624
O=C1CCCc2c1nn(-c1ccccc1)[n+]2[O-],0.249,0.618
CN1CCC(NCc2ccccc2F)CC1,0.212,0.645
CCN1CCN(C/C=C/c2ccccc2)CC1,0.28,0.634
Fc1ccc(CN2CCN(c3ncccn3)CC2)cc1,0.253,0.629
Cc1cc(C)n(C(=O)c2ccc(Cl)cc2)n1,0.256,0.636
CN(CCCc1ccccc1)CCc1ccccn1,0.26,0.659
COc1cccc(NC(=O)c2cccc(I)c2)c1,0.244,0.596
Cc1ccc(N2C(=O)CC(N3CCN(c4ccc([N+](=O)[O-])cc4)CC3)C2=O)c(C)c1 (stereo not drawn),0.218,0.612
COc1ccc(NC(=O)c2ccccc2Br)c(OC)c1,0.258,0.615
CCCN1CCC(NCCc2ccccc2OC)CC1,0.252,0.619
Cc1nc(N)nc(OCC(F)(F)C(F)F)c1Br,0.221,0.604
Clc1ccccc1N1CCN(Cc2ccc(Br)o2)CC1,0.245,0.606
O=C(O)CSc1ccc(Br)cc1,0.222,0.609
Cc1ccc(OCCCCc2c(C)n[nH]c2C)cc1,0.276,0.62

SMILES,"plate-normalized OD600 growth (temperature: 15°C, 48 h)","plate-normalized OD600 growth (temperature: 37°C, 24 h)"
O=C(Nc1nc(/C=C/c2ccccc2)[nH]c(=O)n1)NS(=O)(=O)c1ccccc1Cl,0.249,0.587
COc1cc2c(cc1NC(=O)C(Cl)Cl)oc1ccccc12,0.232,0.619
COc1cccc(OC)c1C(=O)N1CCN(Cc2cccc([N+](=O)[O-])c2)CC1,0.266,0.645
CCOc1ccc(Nc2nc(-c3ccc(CC(C)C)cc3)cs2)cc1,0.223,0.624
CCSc1sc(SC#N)cc1SC#N,0.207,0.614
CC1=C(C#N)C(c2cccnc2)C2=C(CC(c3ccc(Cl)cc3)CC2=O)N1 (stereo not drawn),0.225,0.623
CC(C)(C)c1ccccc1OCCCSC#N,0.233,0.622
N#CSc1cnc(NC2CCCCC2)s1,0.254,0.611
COc1ccc(NCc2ccc(C)s2)cc1OC,0.244,0.604
Cc1cccc(N2C(=O)CC(N3CCN(Cc4ccccc4)CC3)C2=O)c1 (stereo not drawn),0.254,0.616
CCCCOc1ccc(CN2CCN(CCOCCO)CC2)cc1,0.216,0.626
O=[N+]([O-])c1ccccc1CNC1C2CC3CC(C2)CC1C3 (stereo not drawn),0.238,0.612
COC(=O)Nc1ccc(S(=O)(=O)N2CCCCC2)cc1,0.238,0.599
Cc1cc(C)c(S(=O)(=O)Nc2cc(C)on2)c(C)c1,0.243,0.612
Cc1ccc(CN(C)CCc2ccccn2)cc1,0.272,0.619
O=[N+]([O-])c1ccc(N2CCN(Cc3cccs3)CC2)cc1,0.22,0.599
c1ccc(CCN2CCN(c3ccccc3)CC2)cc1,0.227,0.62
CC(=O)c1ccc(OCCOc2ccc(C(C)=O)cc2)cc1,0.248,0.607
C1CCCC(NCCN2CCCCC2)CCC1,0.234,0.588
O=C(O)CCC(=O)Nc1ccc(-c2nc3ccccc3[nH]2)cc1,0.247,0.602
CC1=C(C#N)C(c2ccc(N(C)C)cc2)C2=C(CCCC2=O)N1 (stereo not drawn),0.248,0.638
CN1CCCN(CC2CC3C=CC2C3)CC1 (stereo not drawn),0.225,0.656

SMILES,"plate-normalized OD600 growth (temperature: 15°C, 48 h)","plate-normalized OD600 growth (temperature: 37°C, 24 h)"
Brc1ccc(CN2CCN(c3ccccn3)CC2)cc1,0.267,0.614
O=C1c2cccc([N+](=O)[O-])c2C(=O)N1n1cnnc1,0.258,0.629
CCN(Cc1ccccc1)C(=O)Cc1ccccc1,0.262,0.642
COc1cc(C(=O)n2c(C)nc3ccccc32)cc(OC)c1OC,0.246,0.616
COc1cccc(N2CCN(C3C4CC5CC(C4)CC3C5)CC2)c1 (stereo not drawn),0.291,0.627
O=C1CC(N2CCOCC2)C(=O)N1c1ccc(I)cc1 (stereo not drawn),0.257,0.645
CC(=O)N1CCC(NC2CCCCCC2)CC1,0.269,0.62
Cc1ccc(NC(=O)c2c(O)c3ccccc3[nH]c2=O)c(C)c1,0.27,0.648
O=C1c2ccccc2C(=O)N1c1nccs1,0.239,0.622
N#CCCN(CCN1CCCC1)S(=O)(=O)c1cccc2nsnc12,0.253,0.624
OC(COc1ccc(C23CC4CC(CC(C4)C2)C3)cc1)CN1CCOCC1 (stereo not drawn),0.243,0.592
COc1cc(CN2CCSCC2)c([N+](=O)[O-])cc1OC,0.23,0.6
Cc1ccc2nc(/C(C#N)=C\c3ccco3)[nH]c2c1,0.242,0.599
Fc1ccccc1OCCSc1ncnc2nc[nH]c12,0.258,0.613
Cc1nn(-c2ccccc2)c(N2CCCCC2)c1C=O,0.266,0.62
O=C(O)CCCC(=O)Nc1ccc(Cl)c(Cl)c1,0.247,0.602
Cn1c(C=O)nc2cc([N+](=O)[O-])ccc21,0.241,0.625
c1cc2cn[nH]c2cc1NC1CCCCCC1,0.233,0.604
CC(=O)Nc1ccc(S(=O)(=O)N2CCN(C)CC2)cc1,0.258,0.646
O=[N+]([O-])c1ccc(-c2nnc(-c3ccccc3Cl)o2)cc1,0.244,0.601
CCN(CC)CCN(C)Cc1cccc([N+](=O)[O-])c1,0.245,0.601
O=[N+]([O-])c1ccc2[nH]c3c(c2c1)CCCC3NC1CCN(CCc2ccccc2)CC1 (stereo not drawn),0.249,0.578

SMILES,"plate-normalized OD600 growth (temperature: 15°C, 48 h)","plate-normalized OD600 growth (temperature: 37°C, 24 h)"
CC(c1ccccc1)N1CCC(=O)C2=C1CCCC2 (stereo not drawn),0.241,0.604
CCCn1c(SCCC(=O)O)nc2ccccc21,0.257,0.621
NS(=O)(=O)c1ccc(NC(=O)c2ccccc2Cl)cc1,0.24,0.604
COCc1cc(C)nc(NN)c1C#N,0.258,0.622
O=C(CN1CCCCC1)NC12CC3CC(CC(C3)C1)C2,0.274,0.65
Cc1ccc(-c2nc3ccccc3[nH]2)cc1N,0.222,0.616
O=C(c1ccco1)N1CCN(c2ccc([N+](=O)[O-])cc2)CC1,0.244,0.617
CC(=O)Nc1ccc(S(=O)(=O)N2CCCC(CO)C2)cc1 (stereo not drawn),0.29,0.63
COc1ccc(-c2cc(=O)n(CCC#N)[nH]2)cc1,0.266,0.622
CCn1c(C)c(C=O)c2cc([N+](=O)[O-])ccc21,0.223,0.608
CC(=O)NC(Cc1ccccc1)Cc1ccccc1,0.248,0.608
CCOc1ccc(C(=O)c2ccc([N+](=O)[O-])cc2Cl)cc1,0.265,0.637
N#CC1=C(N)Oc2cc(N)ccc2C1c1ccc(Br)s1 (stereo not drawn),0.262,0.636
N#CC1=C(N)N2C(=C(C#N)C1c1c(F)cccc1Cl)Sc1ccccc12 (stereo not drawn),0.27,0.622
COc1ccc(-c2c(C)[nH]n3c(=O)cc(-c4ccc([N+](=O)[O-])cc4)nc23)cc1,0.24,0.608
O=C(NC1C[C@@H]1c1ccccc1)[C@@H]1CC1c1ccccc1 (stereo partly drawn),0.272,0.63
N#CC1=C(N)OC2=C(C(=O)CCC2)C1c1cccnc1 (stereo not drawn),0.238,0.629
COc1ccc(S(=O)(=O)N2CCCC2)cc1,0.219,0.612
c1ccc2c(c1)CCN(Cc1ccncc1)C2,0.236,0.651
O=C(O)c1ccc(S(=O)(=O)c2ccc(O)cc2)cc1,0.247,0.592
O=C(c1ccc(Br)o1)N1CCN(c2ccc([N+](=O)[O-])cc2)CC1,0.262,0.622
CN1CCN(C(=O)CC(c2ccccc2)c2ccccc2)CC1,0.253,0.62

SMILES,"plate-normalized OD600 growth (temperature: 15°C, 48 h)","plate-normalized OD600 growth (temperature: 37°C, 24 h)"
CC1(C)CC(=O)c2c(CC3CC(=O)NC(=O)C3)noc2C1,0.222,0.614
COc1ccc(OC)c(Nc2nc(C)c(C(C)=O)s2)c1,0.272,0.646
C=CCSc1nc(N)c(C#N)c(CC)c1C#N,0.239,0.605
CN(C)c1nc(N)nc(-c2ccco2)n1,0.226,0.632
CC(=O)c1sc(Nc2ccc(Oc3ccccc3)cc2)nc1C,0.223,0.607
CCCCOc1ccc(C2(C)CC(=O)NC2=O)cc1 (stereo not drawn),0.258,0.634
O=C(/C=C/c1ccc(-c2ccc(F)cc2)o1)c1cccs1,0.253,0.617
CCSc1sc(CC)cc1C(N)=O,0.239,0.621
O=C(Nc1ccc(Cl)cc1)c1ccccc1Br,0.264,0.633
CC1CCC2(CC1)C(C#N)C(=O)NC(=O)C2C#N (stereo not drawn),0.244,0.615
c1ccc(OCCCCN2CCCCC2)cc1,0.241,0.621
NS(=O)(=O)c1ccc(-c2ccc(C=O)o2)cc1,0.227,0.612
O=[N+]([O-])c1ccccc1/C=C/CN1CCCCC1CO (stereo not drawn),0.264,0.63
CC1CCCC(C)N1C(=O)c1ccc(Br)cc1 (stereo not drawn),0.25,0.617
CC(Nc1cc(=O)n(C)c(=O)[nH]1)c1ccccc1 (stereo not drawn),0.254,0.611
CCc1ccccc1NS(=O)(=O)c1ccc(F)cc1,0.21,0.618
COc1ccc(CN2CCCN(C)CC2)c(OC)c1,0.25,0.619
Clc1ccc(-c2csc(Nc3ccc4c(c3)OCO4)n2)cc1,0.24,0.61
Cc1ccc(NC(=O)[C@@H]2C3C=CC(C3)[C@@H]2C(=O)O)c(C)c1 (stereo partly drawn),0.247,0.648
O=C(O)CSc1nccn1Cc1ccccc1,0.244,0.625
Cn1cccc1C1Nc2ccccc2NC2=C1C(=O)CC(C)(C)C2 (stereo not drawn),0.222,0.609

# Source: the supplement of paper PMC4371806
